VP16 counter = inhibits Gal4-VP16 luciferase reporter, ROR gamma counter-screen. Potency, µM (series often up to 53.6 µM), for inactives: at the highest dose activity, negative = inhibition, actives largely listed as inhibitors. AID 2546. 3.5% of 310,000 active. Drosophila S2 Gal4-VP16 UAS-luciferase, luminescence, 20 h;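 also: Gal4-VP16 expression switched on by copper sulfate through the metallothionein promoter; nearly all actives have a fitted effect of over 50% in size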
RORgamma inh = ROR gamma (mouse) transcription inhibition; P51450; Drosophila S2 Gal4-RORgamma UAS-luciferase reporter, 20 h; Potency, µM (series often up to 53.6 µM), inactives show top-dose activity change, negative = inhibition, usual class: inhibitors; 5.4% of 310,000 active; AID 2551; also: nearly all actives have a fitted effect of over 60% in size
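Stable Schneider cell line, Gal4 DNA-binding domain fused to ROR gamma, UAS-luciferase. Cmpd 1 hr RT → CuSO4 700 uM final → 20 hr RT → luciferase reagent 10 min → luminescence.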
TDP1 cell CPT = DT40-hTDP1 cell growth loss with CPT; AID 686979; 12% of 420,000 active; chicken DT40 Tdp1-/-;hTDP1 cells + 20 nM CPT, ATP luminescence, 48 h; Potency, µM (highest dose often 46.2 µM), for inactives: at the highest dose activity change, negative = growth inhibition, usual class: inhibitors; also: nearly all actives have a fitted effect of over 55% in size
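Chicken DT40 Tdp1-/- cells complemented with human TDP1, 400 cells/well, exposed to compounds plus 20 nM camptothecin for at least 48 h at 37 C; viability read as ATP content by CellTiter-Glo luminescence.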
TDP1 block = blocks human tyrosyl-DNA phosphodiesterase 1. Q9NUW8. recombinant TDP1, AlphaScreen DNA substrate cleavage. Potency, µM (doses to about 130 µM), inactives show at the top dose activity change, negative = inhibition, actives largely listed as inhibitors. 0.28% of 350,000 active; also: nearly all actives have a fitted effect of over 40% in size
Target sequence (Q9NUW8 whole entry, looked up): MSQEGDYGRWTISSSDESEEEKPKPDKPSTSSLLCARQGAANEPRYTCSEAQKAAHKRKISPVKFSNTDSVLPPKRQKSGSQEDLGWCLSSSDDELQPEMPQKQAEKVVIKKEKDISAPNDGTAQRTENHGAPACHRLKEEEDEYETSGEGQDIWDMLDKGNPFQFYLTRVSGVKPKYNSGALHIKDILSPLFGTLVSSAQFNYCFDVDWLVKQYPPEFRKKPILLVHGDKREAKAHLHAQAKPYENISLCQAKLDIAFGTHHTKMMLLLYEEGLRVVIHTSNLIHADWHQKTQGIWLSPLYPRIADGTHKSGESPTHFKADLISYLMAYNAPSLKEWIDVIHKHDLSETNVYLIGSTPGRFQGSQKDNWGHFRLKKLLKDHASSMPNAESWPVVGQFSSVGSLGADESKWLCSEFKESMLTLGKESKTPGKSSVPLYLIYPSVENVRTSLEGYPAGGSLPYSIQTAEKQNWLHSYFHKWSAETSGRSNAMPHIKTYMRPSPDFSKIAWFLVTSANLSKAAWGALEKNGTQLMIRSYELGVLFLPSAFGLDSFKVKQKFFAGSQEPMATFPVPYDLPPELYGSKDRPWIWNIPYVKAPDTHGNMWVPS
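Tdp1 1 nM final; 15 min RT w/ cpd; substrate 15 nM, 5 min; beads 10 ug/ml, 10 min; AlphaScreen read. Neg ctrl: no enzyme.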
TDP1 cell noCPT = qHTS for Inhibitors of human tyrosyl-DNA phosphodiesterase 1 (TDP1): qHTS in cells in absence of CPT | DT40 Tdp1-/- hTDP1 cells, no CPT, ATP luminescence, 48 h | Potency, µM (top dose mostly 46.2 µM), without a hit: top-dose activity change, negative = growth inhibition, hits mostly inhibitors | 15% of 420,000 active | AID 686978, 2013; also: nearly all actives have a fitted effect of over 55% in size
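Luminescent ATP content (CellTiter-Glo) served as the growth readout. Knockout chicken DT40 cells expressing human TDP1 were exposed to compounds without camptothecin for a minimum 48 hr at 37 °C.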
Starred values were filed as active, the others as inactive; ? = inconclusive; · = no result given; [ ] = another dose, or the depositor's remark. A selection: hits, their analogues and other compounds. The true share with any hit is near 19%. Calls follow the shape of the dose curve; as a rule, active = well fitted curve in the direction sought with a large enough effect; inconclusive = small, poorly fitted or top-dose-only effect, or another doubt; inactive = no such curve, though single readings can be large; an effect the other way counts as inactive or inconclusive. % is scaled to controls: 0 for no effect and ±100 for the full control effect; potency is read from the fitted curve at half-maximal effect.

SMILES	VP16 counter	RORgamma inh	TDP1 cell CPT	TDP1 block	TDP1 cell noCPT
Cc1ccc(C(=O)NC(=S)Nc2cccnc2Cl)cc1	?	5µM*	?	9%	?
Cc1ccc(Sc2ncccc2C(=O)O)cc1	?	-17%	9%	0%	-1%
CCOC(=O)c1c(C)[nH]c(C)c1S(=O)(=O)N1CCCC(C(=O)N2CCN(c3cccc(Cl)c3)CC2)C1 (centres undefined)	·	·	21µM*	9%	21µM*
CCOP(=O)(OCC)/C(=N/OC(=O)c1ccc(OC)cc1)C(N)=O	?	0%	-29%	3%	?
CN=CC1=C(O)CC(C)(C)CC1=O	-14%	-20%	-7%	-3%	-9%
N#Cc1cc(-c2ccccc2)[nH]c1-c1nccc2ccccc12	?	10µM*	?	4%	?
Cc1c(Cl)cccc1NC(=S)N1CCCN(Cc2ccccc2F)C1	?	13µM*	-27%	2%	-24%
Nc1c(C(=O)Nc2ccccc2)c2nc3ccccc3nc2n1-c1ccc(O)cc1	?	-44%	10µM*	·	2.1µM*
COc1cc(/C=N/NC(=S)Nc2cccc(S(=O)(=O)N(C)C)c2)cc(OC)c1O	2.8µM*	3.2µM*	-15%	7%	?
O=C(N/N=C\c1cccc(F)c1)c1ccc(-c2ccccc2)cc1	2%	1%	-3%	-2%	-1%
CC(C1CC2CCC1C2)n1c(-c2cccs2)n[nH]c1=S (centres undefined)	?	0.79µM*	?	6%	?
COc1ccc(C2=Nn3c(nnc3-c3ccco3)SC2)cc1OC	-16%	15%	?	-10%	23µM*
O=C(Nc1ccc(C(=O)N2CCN(c3ccncc3)CC2)cc1)c1ccc(Br)o1	·	·	-18%	·	?
C#CCN(C[C@H]1[C@H](OC(=O)NC2CC2)[C@H](OC(=O)NC2CC2)C[C@@H](C(=O)OC)[C@H]1C(=O)OC)S(=O)(=O)c1ccc(C)cc1	·	·	-28%	·	?
O=c1[nH]c2cc(S(=O)(=O)CCO)ccc2o1	-6%	1%	-1%	-14%	17%
O=C(NCc1ccc(F)cc1)C1CCCN(c2cnccn2)C1 (centres undefined)	0%	-12%	1%	3%	-14%
O=C1CSC(=S)N1N=Cc1c(O)ccc2ccccc12	·	·	21µM*	·	13µM*
COc1ccc(CCNC(=O)C(=O)NCC(c2cccs2)S(=O)(=O)c2ccc(F)cc2)cc1 (centres undefined)	·	·	?	5%	23µM*
O=C(Cc1c(F)cccc1Cl)Nc1cccc(S(=O)(=O)NC2=NCCCCC2)c1	·	·	-25%	·	-14%
CCN(CC)c1ccc(NC(=O)C2CCCN(S(=O)(=O)c3cccnc3)C2)c(C)c1 (centres undefined)	-8%	7%	15µM*	-3%	10µM*
COc1ccc(N(C(=O)COc2cccc(C)c2)S(=O)(=O)c2ccc(C)cc2)cc1	-7%	?	18µM*	0%	-28%
CCOc1ccc(N(CC(=O)NCCc2ccccc2)C(=O)CCC(=O)Nc2cc(C)ccn2)cc1	-4%	10%	?	·	?
COC(=O)c1ccc(CSc2nc3ccccc3c(=O)n2Cc2ccco2)o1	-24%	-10%	23µM*	-1%	16µM*
COc1ccc(CNC(=O)Cn2nc(C(F)(F)F)c3c2CCC3)cc1	-15%	8%	-20%	9%	1%
Cc1[nH]c2ccccc2c1CCNC(=O)c1ccc2c(c1[N+](=O)[O-])C(=O)c1ccccc1C2=O	?	10µM*	4.6µM*	4%	2.9µM*
SMILES	VP16 counter	RORgamma inh	TDP1 cell CPT	TDP1 block	TDP1 cell noCPT
Cc1ccccc1-c1cccc([C@@H]2C[C@H]3[C@H](CON3C)CN2Cc2cc(Cl)cc(Cl)c2)c1	·	·	?	·	23µM*
CCN(CC)CCNC(=O)c1ccccc1N	-13%	5%	-1%	2%	-13%
COc1cc(C(=O)NCc2cccnc2)ccc1OCC(=O)Nc1cccc(C(F)(F)F)c1	·	·	5.2µM*	3%[0.505 µM]	3.7µM*
COc1ccc(CN2CCNC(=O)C2CC(=O)N2CCCCO2)c(OC)c1 (centres undefined)	1%	5%	5%	4%	21%
CCc1nnc2c(N(C)C)nc3ccccc3n12	-5%	0%	-25%	-3%	?
CCOc1ccc(-n2ccnc2SCC(=O)NCc2ccc3c(c2)OCO3)cc1	-2%	10%	?	8%	?
CCC(C)C(=O)Nc1nnc(SCC(=O)NC2CCCCC2)s1 (centres undefined)	1%	-28%	-24%	·	-11%
CCCOc1ccc(/C=N/Nc2cc(N3CCOCC3)ncn2)c(O)c1	18µM*	?	?	·	10µM*
Cc1nc(C)n(CC(=O)N2CCCC(C(=O)c3ccc(Cl)cc3C)C2)n1 (centres undefined)	-18%	35%	0.41µM*	·	18µM*
COc1ccc([C@H]2CC(=O)C=C(c3ccc(Oc4ccccc4)cc3)C2)cc1OC	·	·	10µM*	2%	23µM*
CCOC(=O)C(=N/O)/C(C)=N/NC(=O)C(=O)Nc1cc(Cl)ccc1Cl	22µM*	11µM*	?	·	?
O=C(Nc1ccc(NC(=O)c2cccs2)cc1)c1ccccc1	4%	-8%	-3%	1%	-17%
CCOC(=O)CSC1=C(C#N)C(c2ccc3c(c2)OCO3)CC(=O)N1 (centres undefined)	0%	-2%	?	7%	21µM*
Cc1nc(N2CCc3ccccc3C2)[nH]c(=O)c1CCC(C)C	9%	24%	?	3%	?
CCC(Sc1nc2c(cnn2-c2ccccc2)c(=O)[nH]1)C(=O)OC (centres undefined)	-5%	-44%	-1%	0%	-4%
O=C(Cn1ccc(C(F)(F)F)n1)N=Nc1c(O)[nH]c2ccccc12	1%	4%	6%	·	-20%
CC1CC(C)CN(S(=O)(=O)c2ccc(NC(=S)NC(=O)c3ccccc3)cc2)C1 (centres undefined)	?	?	?	0%	?
O=C(Oc1ccccc1/C=C\C(=O)c1cc2ccccc2o1)c1ccccc1	?	?	7.3µM*	5%	7.3µM*
COc1ccccc1NC1=C(NC(C)=O)C(=O)c2ccccc2C1=O	?	?	18µM*	6%	?
